CHX counter: Cycloheximide Counterscreen for Small Molecule Inhibitors of Shiga Toxin; max response, %; AID 2314, 2010; 12% of 300,000 active; cell reporter, cycloheximide protein synthesis inhibition counterscreen; in the data active means max response mostly above about 13%, no sharp cut-off; inactive means mostly below about 14%; further: read at 38.3 µM for the half of the compounds with a filed dose; 0% is about no effect
Shiga inhibitor: A qHTS for Small Molecule Inhibitors of Shiga Toxin; 9.2% of 290,000 active; inhibition, % at 38.7 µM; Vero cells, Shiga toxin protein synthesis inhibition reporter; in the data active means inhibition mostly above about 28%, no sharp cut-off; inactive means mostly below about 43%; further: 0% is about no effect
LmPK inh: qHTS Assay for Inhibitors of Leishmania Mexicana Pyruvate Kinase (LmPK) | Q27686 | purified LmPK, Kinase-Glo ATP luminescence, 1 h | 0.37% of 290,000 active | Potency, µM (titrated, usually from 57.5 µM), inactives show at the top dose activity change, negative = inhibition, most hits filed as inhibitors | AID 1721, 2009; further: potency means the concentration at half of the fitted maximal effect; on the % scale 0 is the no-effect control and ±100 the full control effect
Target sequence (Q27686 whole entry, looked up): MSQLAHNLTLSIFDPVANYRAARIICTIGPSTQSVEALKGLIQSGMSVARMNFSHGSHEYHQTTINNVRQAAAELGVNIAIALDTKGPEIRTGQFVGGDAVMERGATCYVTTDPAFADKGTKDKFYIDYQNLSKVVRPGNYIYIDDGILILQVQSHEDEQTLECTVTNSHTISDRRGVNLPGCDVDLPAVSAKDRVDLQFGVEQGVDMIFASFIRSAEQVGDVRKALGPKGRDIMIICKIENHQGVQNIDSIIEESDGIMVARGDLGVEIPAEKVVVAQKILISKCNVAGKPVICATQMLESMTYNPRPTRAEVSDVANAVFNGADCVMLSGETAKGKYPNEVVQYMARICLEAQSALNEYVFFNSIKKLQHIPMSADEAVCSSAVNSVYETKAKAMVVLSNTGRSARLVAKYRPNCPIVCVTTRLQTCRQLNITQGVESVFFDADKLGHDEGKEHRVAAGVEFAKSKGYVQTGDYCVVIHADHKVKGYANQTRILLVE
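Kinase-Glo luminescence read after 1 h RT reaction of 0.1 nM LmPK with 0.5 mM PEP and 0.1 mM ADP. Activity scaled between uninhibited and enzyme-free controls.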
FBPA Giardia inh: qHTS Assay for Inhibitors of Fructose-1,6-bisphosphate Aldolase from Giardia Lamblia. Potency, µM (doses to about 59.6 µM), for the others: at the highest dose activity, negative = inhibition, hits mostly inhibitors. purified Giardia FBPA. A8B2U2. 0.71% of 290,000 active; further: potency means the concentration at half of the fitted maximal effect; on the % scale 0 is the no-effect control and ±100 the full control effect; nearly all actives have a fitted effect of over 55% in size
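Giardia FBPA (40 nM reagent) was preincubated 10 min at RT with compound (up to 57.5 uM final), then substrate plus GAPDH/TPI/NAD/arsenate coupling system with diaphorase/resazurin was added; resorufin fluorescence (525/598 nm) was read after 20 min.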
Tb PYK inh: qHTS of Trypanosoma Brucei Inhibitors; pyruvate kinase (Trypanosoma brucei), Q57TT1; AID 624173, 2012; TbPYK enzyme, Kinase-Glo Plus ATP luminescence, 45 min; Potency, µM (highest dose often 76.8 µM), for the others: top-dose activity, negative = inhibition, usual class: inhibitors; 0.12% of 410,000 active; further: potency means the concentration at half of the fitted maximal effect; on the % scale 0 is the no-effect control and ±100 the full control effect; nearly all actives have a fitted effect of over 50% in size
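In this concentration-response screen, enzyme-free wells defined baseline while DMSO plates tracked drift. Each reaction combined TbPYK, substrate, compound and 130 uM ADP for 45 min at room temperature. Kinase-Glo Plus luminescence gave the signal.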
RE007 growth inh: qHTS Assay for Inhibitors of the HIV-1 protein Vpr | 0.21% of 360,000 active | S. pombe RE007 Vpr strain, BacTiter-Glo ATP luminescence, 24 h | Potency, µM (titrated, usually from 92.2 µM), without a hit: top-dose activity change, negative = less growth, hits mostly inhibitors | AID 651644, 2012; active means well fitted falling curve with a large enough effect; inconclusive means small, poorly fitted or top-dose-only effect; inactive means no such curve, though single readings can be large or run the other way; further: potency means the concentration at half of the fitted maximal effect; on the % scale 0 is the no-effect control and ±100 the full control effect; nearly all actives have a fitted effect of over 50% in size
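Fission yeast RE007 carrying one integrated HIV-1 vpr copy, seeded at OD 0.01 in PMG+AL medium with 23 nL pinned compound. Grown 24 h at 30 degrees; viability read by BacTiter-Glo luminescence after 5 min.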
* hit, by the source's call; ? = inconclusive; nt = no result shown; + = active, no number; [ ] = another dose, or the depositor's remark. Shown is part of a subset that was picked to be rich in hits. Unless noted, the call rests on the fitted dose curve; in most records, active means well fitted curve in the direction sought with a large enough effect; inconclusive means small, poorly fitted or top-dose-only effect, or another doubt; inactive means no such curve, though single readings can be large; an effect the other way counts as inactive or inconclusive.

SMILES	CHX counter	Shiga inhibitor	LmPK inh	FBPA Giardia inh	Tb PYK inh	RE007 growth inh
CN1CCN(c2ccc(NC(=O)c3ccc(Br)o3)cc2)CC1	30*	76*	-3%	nt	-10%	-3%
CCOc1ccc(C(=O)NCCc2sc(-c3cccc(F)c3)nc2C)cc1OCC	nt	nt	nt	nt	-2%	nt
Cc1cc(C)cc(-n2ncc3c2CCCC3NC(=O)c2cc(C)n(C)n2)c1 (configuration not stated)	22*	36*	0%	3%	29%	-6%
Nc1nc(SCc2ccccc2)ns1	17*	35*	4%	-2%	-21%	-11%
CCn1c(SCC(=O)NC(C)C)nnc1-c1cccs1	3	16	-1%	-2%	-4%	10%
Cc1nnc(Sc2nc3ccccc3o2)c2ccccc12	26*	107	-13%	-2%	4%	-17%
Cc1noc(C)c1-c1ccc2ncnc(NCc3ccc(-c4ccccc4)cc3)c2c1	38*	48*	nt	-2%	nt	nt
COc1ccc(C(C[N+](=O)[O-])c2c(C)[nH]n(-c3ccccc3)c2=O)cc1 (configuration not stated)	-1	20	3%	?	-9%	11µM*
Cc1ccc(NC(=O)CSc2nnc3ccccn23)cc1	15	72*	0%	2%	2%	-7%
COc1ccc(C(=O)OCC(=O)NC2CCCC2)cc1OC	-1	-5	-4%	-3%	-8%	-15%
Cc1nc2cc(-c3ccccc3)nn2c(C)c1CCC(=O)N1CCN(c2ccc(F)cc2)CC1	nt	nt	nt	nt	0%	nt
O=C1c2c(O)cc(O)cc2O[C@H](c2ccc(O)c(O)c2)C1O (some centres not stated)	-7	-10	nt	-19%	nt	nt
O=C(Nc1ccc(S(=O)(=O)N2CCCCC2c2cccnc2)cc1)c1ccc(Br)cc1 (configuration not stated)	nt	nt	nt	nt	-1%	nt
COC(=O)c1ccc(-c2noc(CN3C[C@H]4CC[C@H]3C4)n2)cc1	19*	21	1%	5%	-1%	-7%
CCN(Cc1ccccc1)C(=O)Cn1ncc2c(=O)oc3ccc(C)cc3c21	nt	nt	nt	nt	-8%	nt
COc1ccccc1N1CCN(C(=O)/C=C/c2ccco2)CC1	28*	37*	-6%	-12%	-20%	2%
O=C(Nc1cccc(S(=O)(=O)NCc2ccco2)c1)c1cc(-c2ccccc2)nc2ccccc12	36*	23	0%	-7%	1%	-4%
CCCc1c(C(=O)Nc2ccc(OC)cc2)cnn1-c1ccccc1	22*	54*	3%	-22%	4%	14%
CCOc1ccccc1NC(=O)CN1C(=O)C(C)SC(C)C1=O (configuration not stated)	-1	-7	4%	0%	3%	1%
COc1ccc(-n2ncc(C(=O)N3CCN(c4ncccn4)CC3)c2C2CCN(C(=O)OC(C)(C)C)CC2)cc1	nt	nt	nt	nt	-12%[15.4 µM]	nt
CCN(CC)C(=O)Nc1ccc(C(=O)OC)cc1	16*	13	1%	6%	-7%	-12%
COc1cccc(-c2nccc(N(C)Cc3ccco3)n2)c1	nt	nt	nt	-8%	nt	nt
C/C(=N\NC(=O)c1ccncc1)c1ccc(N2CCOCC2)cc1	nt	nt	nt	nt	1%	-18%
CCN(CC)C(=O)C1CCCN(C(=O)c2ccc3nc(-c4cccc(OC)c4)oc3c2)C1 (configuration not stated)	nt	nt	nt	nt	1%	11%
CN(C)c1ccc(C=C(C#N)C#N)cc1	0	-7	-1%	0%	-7%	4%
SMILES	CHX counter	Shiga inhibitor	LmPK inh	FBPA Giardia inh	Tb PYK inh	RE007 growth inh
COc1ccc(CN(C(=O)c2ccc(C)cc2)c2cccc(N)c2)cc1	nt	nt	nt	nt	-1%	9%
Cc1cccc2sc(NNC(=O)c3ccc4c(c3)OCCO4)nc12	12	76	0%	-16%	-21%	-11%
CCNC(=O)/C=C1\NC(C)(C)Cc2c1ccc1ccccc21	0	-9	13%	-12%	-6%	0%
COc1ccc(NC(=O)CSc2nc(-c3ccc(OC)cc3)cc(=O)[nH]2)cc1	nt	nt	nt	nt	0%	nt
CC(=O)c1c(C)[nH]c(C(=O)NCCc2cccc(C)c2)c1C	45*	80*	2%	0%	-4%	-15%
O=C(Nc1nc(-c2cccnc2)cs1)c1cccc([N+](=O)[O-])c1	-1	31	-2%	2%	-1%	0%
CCOC(=O)C1CCN(C(=O)c2cc3c(s2)-c2ccccc2OC3)CC1	21*	40*	1%	-1%	-2%	-11%
O=C(NNc1nc2ccccc2s1)c1ccc(F)cc1	44*	89*	0%	4%	-7%	-6%
O=C1c2ccccc2C(=O)N1CCCc1c[nH]c2ccccc12	17*	21	1%	-7%	-6%	-13%
Cc1ccc(C2/C(=C(\O)c3ccc4c(c3)OCCO4)C(=O)C(=O)N2CCCN(C)C)o1 (configuration not stated)	19*	28	5%	-19%	nt	nt
Cc1cccc(N=C2NC(=O)/C(=C/c3cccs3)S2)c1	34*	+	-3%	1%	1%	7%
COc1cc(-c2nc(-c3ccccn3)no2)cc(OC)c1OC	17*	81*	4%	0%	-1%	-10%
CN(CCCN1CCCCC1)C(=O)c1cc(COc2ccc(F)cc2F)on1	-2	16	-2%	-5%	8%	-20%
CCc1cc2cc(C(=O)N3CCN(Cc4ccccc4)CC3)sc2s1	22*	49*	1%	-12%	-2%	-6%
CCCCCCCSc1nnc(N)s1	14*	44*	6%	11%	0%	7%
COc1ccccc1OCCSc1nc2ccccc2n1CC(=O)N1CCOCC1	nt	nt	nt	nt	-1%	nt
CCC1=C2CC[C@H]3C(=O)NC(=O)[C@H]3[C@H]2[C@@]2(C)C(=O)N(CC3CC3)C(=O)N2C1=O	nt	nt	nt	1%	nt	nt
CCOc1cnn(-c2ccccc2)c(=O)c1Cl	8	10	1%	-3%	0%	nt
CO[C@@H](C(C)C)[C@@H](C)[C@@H]1OC(=O)C[C@@H]1O	nt	nt	nt	-1%[12.9 µM]	nt	nt
COc1ccc(CC(=O)Nc2cccc(-c3nnc(-c4cccc(C)c4)o3)c2)cc1OC	46*	52*	1%	-2%	-2%	9%
Cc1ccsc1/C=N/n1cnnc1	-2	-15	-4%	6%	-1%	13%
C=CC[C@@H]1C=C[C@H](Oc2ccc(C)cc2)[C@H](COC(=O)NCc2cccc3ccccc23)O1	nt	nt	nt	-1%[12.9 µM]	nt	nt

Screening results: PubChem BioAssay, National Center for Advancing Translational Sciences (NCATS)
